According to PubChem BioAssay AID1159580 (chemical genetic matrix, 2015):
The whole screen tested about 5,500 compounds, of which about 2,000 (36%) were called active. Not shown: some 18% with an inconclusive outcome. No stated cut-off is given here; in the data, active means normalized growth mostly below about 0.91 (no sharp cut-off); inconclusive means no clear call, values can overlap the other calls; inactive means mostly above about 0.92. Some of the results follow.

Assay: chemical genetic growth profiling, strain panel (AID 1159580);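 further: tested at 20 µM; growth read once vehicle control cultures reached saturation at 30 °C; 1 = growth at the plate median or of vehicle wells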
Settings: S. cerevisiae deletion strains, growth OD
[1] = locus YHR030C, strain SLT2, stronger effect = lower value
[2] = locus YHR079C, strain IRE1, stronger effect = lower value
[3] = locus YJL095W, strain BCK1, stronger effect = lower value
[4] = locus YJR066W, strain TOR1, stronger effect = lower value
[5] = locus YLR113W, strain HOG1, stronger effect = lower value
[6] = locus YNL183C, strain NPR1, stronger effect = lower value
[7] = locus YOR231W, strain MKK1, stronger effect = lower value
[8] = locus YPL256C, strain CLN2, stronger effect = lower value

Measured: normalized growth

Cc1ccccc1/C=C/C1=NCCN1
inactive: locus YAL013W, strain DEP1, stronger effect = lower value 0.997 | locus YAL040C, strain CLN3, stronger effect = lower value 1.09 | locus YCL061C, strain MRC1 (second series), stronger effect = lower value 1.01 | locus YDR150W, strain NUM1, stronger effect = lower value 1.02 | locus YDR363W, strain ESC2, stronger effect = lower value 0.999 | locus YER002W, strain NOP16, stronger effect = lower value 1.01 | locus YGR078C, strain PAC10, stronger effect = lower value 0.982 | locus YJR075W, strain HOC1, stronger effect = lower value 0.997 | locus YMR263W, strain SAP30, stronger effect = lower value 0.995 | locus YMR307W, strain GAS1, stronger effect = lower value 0.978 | locus YNL175C, strain NOP13, stronger effect = lower value 1 | locus YNL197C, strain WHI3, stronger effect = lower value 0.993 | locus YNL224C, strain SQS1, stronger effect = lower value 0.991 | locus YOR083W, strain WHI5 (second series), stronger effect = lower value 0.991

Cc1c[nH]c2ccccc12
inactive: [1] 0.992 | [2] 0.979 | [3] 0.999 | [4] 0.94 | [5] 0.945 | [6] 0.927 | [7] 1 | [8] 1.02

Cc1ccccc1/C=C/c1c[nH]c2ccccc12
active: [5] 0.784
inactive: locus YAR019C, strain CDC15, stronger effect = lower value 0.937 | locus YBL105C, strain PKC1, stronger effect = lower value 0.961 | locus YBR135W, strain CKS1, stronger effect = lower value 0.946 | locus YBR136W, strain MEC1, stronger effect = lower value 0.954 | locus YBR160W, strain CDC28, stronger effect = lower value 0.951 | locus YDL017W, strain CDC7, stronger effect = lower value 0.955 | locus YDL028C, strain MPS1, stronger effect = lower value 0.963 | locus YDL101C, strain DUN1, stronger effect = lower value 0.953 | locus YDL108W, strain KIN28, stronger effect = lower value 0.949 | locus YDL132W, strain cdc53, stronger effect = lower value 0.942 | locus YDL214C, strain PRR2, stronger effect = lower value 0.902 | locus YDR052C, strain DBF4, stronger effect = lower value 0.95 | locus YDR054C, strain cdc34, stronger effect = lower value 0.985 | locus YDR226W, strain ADK1, stronger effect = lower value 0.949 | locus YDR477W, strain SNF1, stronger effect = lower value 0.924 | locus YER123W, strain YCK3, stronger effect = lower value 0.855 | locus YER133W, strain GLC7, stronger effect = lower value 0.906 | locus YFL009W, strain cdc4, stronger effect = lower value 0.945 | locus YFL029C, strain CAK1, stronger effect = lower value 0.92 | locus YFR003C, strain YPI1, stronger effect = lower value 0.958 | locus YFR019W, strain FAB1, stronger effect = lower value 0.924 | locus YFR028C, strain CDC14, stronger effect = lower value 0.955 | locus YGR040W, strain KSS1, stronger effect = lower value 0.916 | locus YGR052W, strain FMP48, stronger effect = lower value 0.965 | locus YGR092W, strain DBF2, stronger effect = lower value 0.858 | [1] 0.921 | [2] 0.948 | locus YHR082C, strain KSP1, stronger effect = lower value 0.937 | locus YHR205W, strain SCH9, stronger effect = lower value 0.88 | locus YIL147C, strain SLN1, stronger effect = lower value 0.956 | [3] 0.946 | locus YJL128C, strain PBS2, stronger effect = lower value 0.906 | locus YJL157C, strain FAR1, stronger effect = lower value 0.895 | locus YJR016C, strain ILV3, stronger effect = lower value 0.952 | locus YJR066W, strain TOR1 (second series), stronger effect = lower value 0.882 | [4] 0.955 | locus YKL048C, strain ELM1, stronger effect = lower value 0.948 | locus YKL067W, strain YNK1, stronger effect = lower value 0.91 | locus YKL101W, strain HSL1, stronger effect = lower value 0.94 | locus YKL193C, strain SDS22, stronger effect = lower value 0.948 | locus YKL203C, strain TOR2, stronger effect = lower value 0.989 | locus YLR133W, strain CKI1, stronger effect = lower value 0.931 | locus YLR403W, strain SFP1, stronger effect = lower value 0.893 | locus YML070W, strain DAK1, stronger effect = lower value 0.891 | locus YMR001C, strain CDC5, stronger effect = lower value 0.937 | locus YMR205C, strain PFK2 (second series), stronger effect = lower value 0.934 | locus YMR277W, strain FCP1, stronger effect = lower value 0.959 | locus YNL006W, strain LST8, stronger effect = lower value 0.955 | locus YNL020C, strain ARK1, stronger effect = lower value 0.912 | locus YNL161W, strain CBK1, stronger effect = lower value 0.953 | [6] 0.94 | locus YNL207W, strain RIO2, stronger effect = lower value 0.948 | locus YNL222W, strain SSU72, stronger effect = lower value 0.946 | locus YNL307C, strain MCK1 (second series), stronger effect = lower value 0.941 | locus YOL078W, strain AVO1, stronger effect = lower value 0.946 | locus YOL136C, strain PFK27, stronger effect = lower value 0.887 | locus YOR061W, strain CKA2, stronger effect = lower value 0.895 | locus YOR119C, strain RIO1, stronger effect = lower value 0.943 | [7] 0.923 | locus YOR329C, strain SCD5, stronger effect = lower value 0.961 | locus YPL031C, strain PHO85, stronger effect = lower value 0.914 | locus YPL153C, strain RAD53, stronger effect = lower value 0.931 | locus YPL204W, strain HRR25, stronger effect = lower value 0.941 | locus YPL209C, strain IPL1, stronger effect = lower value 0.95 | [8] 0.91 | locus YPR025C, strain CCL1, stronger effect = lower value 0.955 | locus YPR106W, strain ISR1, stronger effect = lower value 0.964 | locus YPR111W, strain DBF20, stronger effect = lower value 0.952 | strain NNK1, stronger effect = lower value 0.961 | strain TSCII, stronger effect = lower value 0.947
